Out of some 320,000 compounds screened, about 8,000 (2.5%) were called active. No stated cut-off is given here; in the data, active means activation above about 47%; inactive means the rest. The entries come from a sample that favours actives as a whole.
These compounds were tested against Aryl hydrocarbon receptor (Homo sapiens) (UniProt P35869) (assay: AHR activators, primary screen, cell-based, luminescence, luciferase reporter, human (AID 2796;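 further: 0% = vehicle wells and 100% = reference agonist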)). Details: AHR-responsive luciferase reporter cells, at 5 µM, stronger effect = higher value.
Sequence of Aryl hydrocarbon receptor (Homo sapiens) (P35869 whole entry, looked up): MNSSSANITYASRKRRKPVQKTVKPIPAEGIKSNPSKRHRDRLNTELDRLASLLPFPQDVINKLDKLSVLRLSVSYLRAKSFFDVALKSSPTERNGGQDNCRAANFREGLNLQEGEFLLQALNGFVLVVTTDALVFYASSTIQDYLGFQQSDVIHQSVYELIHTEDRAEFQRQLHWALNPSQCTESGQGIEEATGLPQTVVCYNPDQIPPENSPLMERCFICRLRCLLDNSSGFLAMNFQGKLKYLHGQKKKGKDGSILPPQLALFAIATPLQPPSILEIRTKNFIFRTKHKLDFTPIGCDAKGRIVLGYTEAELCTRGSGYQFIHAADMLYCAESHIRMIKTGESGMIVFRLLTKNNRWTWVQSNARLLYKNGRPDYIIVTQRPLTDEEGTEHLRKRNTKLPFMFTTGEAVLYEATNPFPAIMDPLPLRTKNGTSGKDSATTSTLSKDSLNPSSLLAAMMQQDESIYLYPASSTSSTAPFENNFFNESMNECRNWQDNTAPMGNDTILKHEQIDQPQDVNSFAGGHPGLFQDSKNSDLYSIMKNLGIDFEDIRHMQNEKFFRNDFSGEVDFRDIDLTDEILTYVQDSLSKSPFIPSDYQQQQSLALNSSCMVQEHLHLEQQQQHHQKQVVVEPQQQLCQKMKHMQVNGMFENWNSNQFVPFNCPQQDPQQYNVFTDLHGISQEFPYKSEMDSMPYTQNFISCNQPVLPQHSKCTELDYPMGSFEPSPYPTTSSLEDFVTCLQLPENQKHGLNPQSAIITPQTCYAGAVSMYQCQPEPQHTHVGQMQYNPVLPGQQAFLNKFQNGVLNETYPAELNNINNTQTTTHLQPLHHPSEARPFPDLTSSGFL
`N#Cc1nc(COc2ccc(-c3ccccc3)cc2)oc1NCc1cccnc1` was tested, and the activation was -4.66% (inactive).
With `CN1c2ccc([N+](=O)[O-])cc2C(C)(C)C12C=Cc1cc(C(=O)O)ccc1O2` (stereo not given) the activation was 0.9% (inactive).
`Brc1ccc(-c2csc(N/N=C/c3ccc4c(c3)OCO4)n2)cc1` was tested, and the activation was 58% (active).
For `O=C(Nc1ccc2oc(-c3ccc4ccccc4c3)nc2c1)c1cccs1`, the activation was 33.5% (inactive).
`CCCCc1ccc(NC(=O)NCc2cccnc2)cc1` was tested, and the activation was 7.22% (inactive).
With `O=C(Nc1nc2ccccc2s1)c1ccc2c(c1)OCO2` the activation was 6.38% (inactive).
`CCCc1cc(=O)oc2c(C)c(OCC(=O)NCc3ccccn3)ccc12` was tested, and the activation was 65.7% (active).
`O=C(OCC(=O)N1CCCC1)c1ccc(Cl)nc1` was tested, and the activation was -1.12% (inactive).
For `COc1ccc(Nc2nnc(C)c3ccccc23)cc1`, the activation was 102% (active).
With `O=C(Nc1nnc(Cc2ccc(Cl)cc2)s1)c1cccnc1` the activation was 3.47% (inactive).
For `COc1ccccc1NC(=O)C1=C(C)Nc2ncnn2C1c1ccc(C)o1` (stereo not given), the activation was 13.1% (inactive).
For `O=C(COC(=O)c1n[nH]c2ccccc12)Nc1ccccc1Br`, the activation was 53.9% (active).
`COc1ccc(NC(=O)C2=C(C)NC(=O)NC2c2ccccc2[N+](=O)[O-])cc1` (stereo not given) was tested, and the activation was 2.47% (inactive).
`Cc1cccc(N=C2SC(C)CN2C(=O)CN2C(=O)NC3(CCCC3)C2=O)c1` (stereo not given) was tested, and the activation was 2.39% (inactive).
With `COc1cccc(CNS(=O)(=O)c2cc3c(cc2C)n(C)c(=O)c(=O)n3C)c1` the activation was -0.05% (inactive).
In the case of `Fc1ccc(Nc2nnns2)cc1`, the activation was -0.19% (inactive).
In the case of `COc1ccc(N(CC(=O)N2CCOCC2)S(=O)(=O)c2ccccc2)cc1Cl`, the activation was 0.59% (inactive).
In the case of `C/C(=N\NC(=O)C(N)=O)c1ccc2c(c1)OCCO2`, the activation was 3.27% (inactive).
With `FC(F)(F)c1ccc2c3n(nc2c1)CCN=C3c1ccc(Cl)cc1` the activation was 73.6% (active).
For `COc1cccc(CN(C)CC2CCCN(CCc3ccc(Cl)cc3)C2)c1OC` (stereo not given), the activation was -2.92% (inactive).
In the case of `CCc1ccc(-c2cc(C(=O)NN3CCN(C)CC3)c3ccccc3n2)cc1`, the activation was 30.5% (inactive).
For `NC(=O)C1(N2CCCCC2)CCN(C(=O)c2ccc(C#Cc3ccccc3)o2)CC1`, the activation was 0.68% (inactive).
For `CC(C)CCNC(=O)C1CCC(CNc2c(N3CCC(C)CC3)c(=O)c2=O)CC1` (stereo not given), the activation was 7.38% (inactive).
`Cc1nc(Cl)cc(N/N=C/c2ccccc2)n1` was tested, and the activation was 23.2% (inactive).
With `S=c1[nH]cc(-c2ccc(Cl)cc2)n1-c1ccccc1` the activation was 6.37% (inactive).
With `Cc1ccccc1NS(=O)(=O)CCCCC(Cl)(Cl)Cl` the activation was -0.27% (inactive).
With `O=S(=O)(c1ccc(Br)cc1)c1nc(-c2ccccc2)oc1N1CCOCC1` the activation was 3.81% (inactive).
For `Cc1cccc(NC(=O)N(Cc2cc3cc(C)cc(C)c3[nH]c2=O)CC2COCCO2)c1` (stereo not given), the activation was 59.6% (active).
With `O=C(Cc1ccc([N+](=O)[O-])cc1)N/N=C/c1ccco1` the activation was 1.25% (inactive).
With `O=C(Nc1ccc(Cl)cn1)c1ccc2c(c1)OCCO2` the activation was -5.76% (inactive).
With `CCC(=O)Nc1ccc2nn(-c3ccc(F)cc3)nc2c1` the activation was 31.9% (inactive).
In the case of `COCCCn1c(SCc2cccc(OC)c2)nc2cc(OC)c(OC)cc2c1=N`, the activation was 11.1% (inactive).
`O=C(Nc1cnccn1)c1cccnc1` was tested, and the activation was 0.46% (inactive).
`Cc1cc(NC(=O)COC(=O)COc2ccc(Cl)cc2C)c([N+](=O)[O-])cc1C` was tested, and the activation was 4.86% (inactive).
`Cc1ccc2nc(Nc3ccccc3)cc(C)c2c1` was tested, and the activation was 26.6% (inactive).
For `O=C(Cc1ccc(F)cc1)N/N=C/c1ccc2c(c1)OCO2`, the activation was 42% (inactive).
With `COc1cc2[nH]c(=S)n(Cc3ccc(C)o3)c(=O)c2cc1OC` the activation was 73.8% (active).
For `Cc1ccc(C(=O)N2CCN(S(=O)(=O)N3CCOCC3)CC2)cc1`, the activation was 4.12% (inactive).
`O=C(CC1NCCNC1=O)Nc1ccc(Oc2ccccc2)cc1` (stereo not given) was tested, and the activation was 5.88% (inactive).
With `CN1C(=O)/C(=C\c2ccc(-c3ccccc3)o2)SC1=S` the activation was 6.56% (inactive).
`COc1ccc(Cl)cc1NS(=O)(=O)c1cccc(C(=O)NCC2CCCO2)c1` (stereo not given) was tested, and the activation was -1.04% (inactive).
With `Cc1ccc2nc(SCc3cn4c(C)cc(C)nc4n3)[nH]c2c1` the activation was 62.1% (active).
`O=C(Nc1cccnc1)c1ccc(Cl)c([N+](=O)[O-])c1` was tested, and the activation was -0.85% (inactive).
`CC1(C)CC(CC(=O)O)C(=O)O1` (stereo not given) was tested, and the activation was -2.54% (inactive).
`CCSc1nsc(NC(=O)Nc2cccc(C(C)=O)c2)n1` was tested, and the activation was 76.5% (active).
In the case of `CCC(=O)Nc1sc(C(=O)Nc2ccccc2)c(C)c1C(=O)OC`, the activation was -2.8% (inactive).
With `C/C(=N/NC(=O)c1ccncc1)c1ccc2c(c1)OCO2` the activation was 24.8% (inactive).
`O=C(CCCCn1c(=O)[nH]c2ccccc2c1=O)NCc1ccc2c(c1)OCO2` was tested, and the activation was 79.9% (active).
`COc1cccc(/C(C)=N/Nc2ncc(Cl)cc2Cl)c1` was tested, and the activation was 53.5% (active).
With `Cc1ccsc1C(=O)N[C@@H](C)c1nnc2ccccn12` the activation was 1.3% (inactive).
For `COc1ccc(CCNC(=O)CCNS(=O)(=O)c2cc(Br)cnc2N)cc1OC`, the activation was -0.76% (inactive).
With `O=C(Nc1ccc2ccccc2c1)Nc1ccc2snnc2c1` the activation was 7.08% (inactive).
For `Cn1c(=O)c(Sc2ccc(Cl)cc2)c(O)c2ccccc21`, the activation was 6.8% (inactive).
For `CCCCSc1nc2ccccc2[nH]1`, the activation was 1.07% (inactive).
In the case of `Cc1ccc(-c2nc(-c3ccncc3)no2)c(C)c1`, the activation was 3.29% (inactive).
With `Cn1c(S(=O)(=O)O)nc2ccccc21` the activation was 3.28% (inactive).
In the case of `Cn1c(SCC(=O)c2ccccc2)ncc(C(=O)Nc2ccc(F)cc2)c1=O`, the activation was 98.3% (active).
In the case of `Cc1ccc(NC(=O)c2cc3ccccc3o2)cc1`, the activation was 25.5% (inactive).
For `N=c1oc2ccccc2cc1C(=O)NCc1ccccc1`, the activation was -3.55% (inactive).
With `CCC1(c2ccccc2)NC(=O)N(CC(=O)Nc2ccccc2C(=O)NC2CCCC2)C1=O` (stereo not given) the activation was 1.57% (inactive).

From PubChem BioAssay AID2796 (The Scripps Research Institute Molecular Screening Center, 2010)
